Test results published in the supplement of paper PMC12350171.
Where a name gives a salt, the structure may show the parent alone.

The compounds below were run on Salmonella enterica typhimurium (assay: growth AUC normalised to DMSO control (fraction of control); higher = less growth inhibition, active = hit call of the paper). Conditions: 20 µM;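 active = AUC significantly below DMSO controls by Student t-fit with adjusted P under 0.01; inactive = not significantly reduced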.
Procedure, shortened: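 For the AUC endpoint, growth curves were integrated by the trapezoidal rule up to the exponential-to-stationary transition and normalised to DMSO controls on the same plate. The curves came from OD578 readings taken hourly for 24 h, in three biological replicates. Pathogens had been passaged anaerobically twice and inoculated at an OD578 of 0.01 into pre-reduced mGAM plates carrying 20 μM compound and 1% DMSO, sealed with breathable membranes. Medium for Haemophilus parainfluenzae also contained hemin and NAD.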

Structure (SMILES)	growth AUC normalised to DMSO control
Cc1cc2c(cc1S(N)(=O)=O)S(=O)(=O)CCC2 [Meticrane]	1.01 (inactive)
CCCC(CCC)C(=O)O [Valproic acid]	1.01 (inactive)
CNCCC(Oc1ccc(C(F)(F)F)cc1)c1ccccc1 (centres undefined) [Fluoxetine hydrochloride]	0.996 (inactive)
Cc1nnc(SCC2=C(C(=O)O)N3C(=O)[C@@H](NC(=O)Cn4cnnn4)[C@H]3SC2)s1 [Cefazolin sodium salt]	0.00502 (active)
Clc1cc(Cl)c(OCC#CI)cc1Cl [Haloprogin]	1.02 (inactive)
O=C(O)/C=C/c1ccc(Cn2ccnc2)cc1 [Ozagrel hydrochloride]	1.02 (inactive)
CC(=O)OCC(=O)NCCCOc1cccc(CN2CCCCC2)c1 [Roxatidine acetate hydrochloride]	0.99 (inactive)
O=C(O)CNC(=O)C(CS)Cc1ccccc1 (centres undefined) [Thiorphan]	1.02 (inactive)
CCCCOC(=O)c1ccc(O)cc1 [Butylparaben]	1.01 (inactive)
Cc1ccc(S(=O)(=O)NC(=O)NN2CCCCCC2)cc1 [Tolazamide]	1.02 (inactive)
COc1cc2nc(N3CCN(C(=O)C4COc5ccccc5O4)CC3)nc(N)c2cc1OC (centres undefined) [Doxazosin mesylate]	0.974 (inactive)
CC(Oc1ccccc1)C(=O)N[C@@H]1C(=O)N2[C@@H]1SC(C)(C)[C@@H]2C(=O)O (some centres undefined) [Phenethicillin potassium salt]	1.01 (inactive)
Nc1ccccc1S(N)(=O)=O [o-Sulfanilamide]	0.993 (inactive)
COc1ccc2[nH]c([S+]([O-])Cc3ncc(C)c(OC)c3C)nc2c1 (centres undefined) [Omeprazole]	0.958 (inactive)
CC(=O)Oc1ccccc1C(=O)Oc1ccccc1C(=O)O [Acetylsalicylsalicylic acid]	0.997 (inactive)
NCCCC(O)(P(=O)(O)O)P(=O)(O)O [Alendronate sodium]	1.03 (inactive)
O=C1Nc2ccc(Cl)cc2[C@@](C#CC2CC2)(C(F)(F)F)O1 [Efavirenz]	0.997 (inactive)

Structure (SMILES)	growth AUC normalised to DMSO control
CC(=O)O[C@]1(C(C)=O)CC[C@H]2[C@@H]3C=C(Cl)C4=CC(=O)[C@@H]5C[C@@H]5[C@]4(C)[C@H]3CC[C@@]21C [Cyproterone acetate]	1 (inactive)
COc1ccc(C(=O)NCc2ccc(OCCN(C)C)cc2)cc1OC [Itopride]	0.996 (inactive)
O=C(c1ccc(F)cc1)C1CCN(CCn2c(=O)[nH]c3ccccc3c2=O)CC1 [Ketanserin tartrate hydrate]	1.01 (inactive)
C[C@]12C[C@H](O)[C@H]3[C@@H](CCC4=CC(=O)CC[C@@]43C)[C@@H]1CC[C@@H]2C(=O)CO [Corticosterone]	1 (inactive)
C[N+](C)(CCOc1ccccc1)Cc1ccccc1.O=C([O-])c1cc2ccccc2cc1O [Bephenium hydroxynaphthoate]	1.05 (inactive)
Cc1cnc(C(=O)O)c[n+]1[O-] [Acipimox]	0.983 (inactive)
COc1ccc2c(c1)c(CC(=O)OCC(=O)O)c(C)n2C(=O)c1ccc(Cl)cc1 [Acemetacin]	0.979 (inactive)
CN(C)CCC[C@@]1(c2ccc(F)cc2)OCc2cc(C#N)ccc21 [Escitalopram oxalate]	1 (inactive)
CNCCCC12CCC(c3ccccc31)c1ccccc12 [Maprotiline hydrochloride]	1 (inactive)
CCN(CC)CCOC(=O)C1(C2CCCCC2)CCCCC1 [Dicyclomine hydrochloride]	0.935 (inactive)
CNCC(O)c1ccc(OC(=O)C(C)(C)C)c(OC(=O)C(C)(C)C)c1 (centres undefined) [Dipivefrin hydrochloride]	1.01 (inactive)
Cc1ncc([N+](=O)[O-])n1CC(C)O (centres undefined) [Secnidazole]	0.996 (inactive)
COc1cc(OC)c(C(=O)CCCN2CCCC2)c(OC)c1 [Buflomedil hydrochloride]	1 (inactive)
Cc1cc(NC(=O)C2=C(O)c3ccccc3S(=O)(=O)N2C)no1 [Isoxicam]	0.982 (inactive)
CCN(CC)CCNC(=O)c1cc(Br)c(N)cc1OC [Bromopride]	1.01 (inactive)
NCCCC[C@H](N[C@@H](CCc1ccccc1)C(=O)O)C(=O)N1CCC[C@H]1C(=O)O [Lisinopril]	1.01 (inactive)
COCCCC/C(=N\OCCN)c1ccc(C(F)(F)F)cc1 [Fluvoxamine maleate]	0.992 (inactive)
